Only some compounds are listed: those with a hit (about 3% of all), similar ones and a draw of the others.
Sm TGR inh = inhibitors of Schistosoma mansoni thioredoxin glutathione reductase; purified TGR, DTNB reduction, TNB absorbance 405 nm; Potency, µM (titrated, usually from 114 µM), for inactives: top-dose activity change, negative = inhibition, hits mostly inhibitors; Q962Y6; 360,000 compounds, 3% hits; also: nearly all actives have a fitted effect of over 60% in size
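First, TGR (20 nM dispensed) and NADPH were mixed with compound. Second, a 15 min room-temperature incubation followed. Third, further NADPH and then DTNB were added to start the reaction. Finally, TNB absorbance was monitored kinetically.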
LmPK inhibitor = LmPK (Leishmania mexicana) enzyme inhibition; Q27686; purified LmPK, Kinase-Glo ATP luminescence, 1 h; Potency, µM (doses to about 57.5 µM), for inactives: top-dose activity change, negative = inhibition, most hits filed as inhibitors; 290,000 compounds, 0.37% hits; AID 1721
Target sequence (Q27686 whole entry, looked up): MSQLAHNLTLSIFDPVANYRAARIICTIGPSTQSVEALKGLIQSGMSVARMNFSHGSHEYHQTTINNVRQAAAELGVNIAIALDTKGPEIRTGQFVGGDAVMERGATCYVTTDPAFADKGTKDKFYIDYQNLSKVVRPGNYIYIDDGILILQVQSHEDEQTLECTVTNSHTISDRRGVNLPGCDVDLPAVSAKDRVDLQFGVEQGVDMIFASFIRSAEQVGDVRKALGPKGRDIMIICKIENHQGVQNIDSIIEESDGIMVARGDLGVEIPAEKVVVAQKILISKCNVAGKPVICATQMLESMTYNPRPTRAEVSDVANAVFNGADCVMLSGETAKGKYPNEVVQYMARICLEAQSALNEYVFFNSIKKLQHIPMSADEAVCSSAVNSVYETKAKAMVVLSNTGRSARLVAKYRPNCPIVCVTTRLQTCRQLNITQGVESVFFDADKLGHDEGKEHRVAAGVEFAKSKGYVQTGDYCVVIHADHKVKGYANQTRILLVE
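Pyruvate kinase activity monitored as ATP production (luciferase luminescence). Conditions: 0.1 nM enzyme, 0.5 mM PEP, 0.1 mM ADP, 1 h, RT; normalized against uninhibited and no-enzyme wells.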
TbPYK inhibitor = inhibitors of Trypanosoma brucei pyruvate kinase | 410,000 compounds, 0.12% hits | Q57TT1 | Potency, µM (highest dose often 76.8 µM), without a hit: at the highest dose activity, negative = inhibition, hits mostly inhibitors | AID 624173 | TbPYK enzyme, Kinase-Glo Plus ATP luminescence, 45 min; also: nearly all actives have a fitted effect of over 50% in size
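TbPYK + substrate in 50 mM TEA pH 7.2, 100 mM KCl, 10 mM MgCl2, 0.05% BSA, 0.01% Tween-20; cpd pinned; ADP 130 uM final; 45 min RT; Kinase-Glo Plus 10 min; luminescence endpoint.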
RE007 growth inh = less growth of the S. pombe RE007 Vpr strain. S. pombe RE007 Vpr strain, BacTiter-Glo ATP luminescence, 24 h. Potency, µM (titrated, usually from 92.2 µM), for inactives: top-dose activity change, negative = less growth, most hits filed as inhibitors. 360,000 compounds, 0.21% hits. AID 651644; active = well fitted falling curve with a large enough effect; inconclusive = small, poorly fitted or top-dose-only effect; inactive = no such curve, though single readings can be large or run the other way; also: nearly all actives have a fitted effect of over 50% in size
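Fission yeast RE007 carrying one integrated HIV-1 vpr copy, seeded at OD 0.01 in PMG+AL medium with 23 nL pinned compound. Grown 24 h at 30 degrees; viability read by BacTiter-Glo luminescence after 5 min.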
* marks the source's active call; other numbers are inactive results; ? = inconclusive; · = not tested or not shown; [ ] = another dose, or the depositor's remark. Unless noted, calls follow the shape of the dose curve; as a rule, active = well fitted curve in the direction sought with a large enough effect; inconclusive = small, poorly fitted or top-dose-only effect, or another doubt; inactive = no such curve, though single readings can be large; an effect the other way counts as inactive or inconclusive. % is scaled to controls: 0 for no effect and ±100 for the full control effect; potency is read from the fitted curve at half-maximal effect.

SMILES | Sm TGR inh | LmPK inhibitor | TbPYK inhibitor | RE007 growth inh
COc1ccc(-c2c(C#Cc3ccsc3)c3ccccc3n2C)cc1 | 20µM* | -1.0% | -16.9% | 11.6%
COc1ccc(CCNC(=O)c2ccc3c(c2)c(C)c(C)n3Cc2ccc(F)cc2)c(OC)c1OC | 17.9% | · | -18.6%[15.4 µM] | ·
Cc1sc(NC(=O)c2ccco2)c(C(c2cccnc2)N2CCN(c3ccc(F)cc3)CC2)c1C (stereo not given) | 22.4µM* | 0.1% | -4.0% | -1.7%
O=C(COc1ccccc1)NCCSCc1ccco1 | 25.1µM* | 1.1% | -0.8% | -7.5%
COc1ccc(-c2nc3c(c4c2C[C@H](c2ccccc2)OC4)CN(S(=O)(=O)c2ccc(C#N)cc2)CC3)c(C)c1 | · | -3.5%[11.5 µM] | · | ·
CCOC(=O)CC1ON(C)C(=O)N1c1ccc(Cl)cc1Cl (stereo not given) | 0.3% | -1.8% | 0.0% | -12.4%
COc1cccc(NC(=O)CSc2nnc3scc(-c4ccc(Cl)cc4)n23)c1 | -1.5% | · | -12.2% | ·
Cn1nccc1C(=O)Nc1ccc2c(c1)OCCO2 | 4.2% | 15.8µM* | -23.9% | -19.3%
CCN(CC)C(=O)C1=C(C)N(Cc2ccc(C(C)(C)C)cc2)C(=O)C(CC(=O)NC(c2ccccc2)c2ccccc2)C1 (stereo not given) | · | · | -5.1% | -6.1%
N#Cc1c(NC(=O)CSc2ncnc3sccc23)oc(-c2ccco2)c1-c1ccco1 | 3.98µM* | 27.4% | -4.1% | 18.1%
CC(=O)Nc1ccc(S(=O)(=O)N2CCc3nc(-c4ccccc4)c4c(c3C2)CO[C@@H](C)C4)cc1 | · | -1.1%[11.5 µM] | · | ·
CC[C@@]1(c2cccc(C)c2)C(=O)N(C(=O)OC)N1C(=O)OC | 1.58µM* | 0.5% | -13.1% | 9.0%
O=C(O)CCc1ccc(-c2cccs2)o1 | 0.708µM* | 18.8% | ? | ?
COc1ccc(NS(=O)(=O)c2ccc(NC(=S)NC(=O)c3ccc(F)cc3)cc2)nn1 | 44.7µM* | -8.0% | -0.8% | -14.2%
CC(C)C[C@H]1C(=O)N2CCCC2[C@]2(O)O[C@](NC(=O)[C@@H]3C=C4c5cccc6[nH]c(Br)c(c56)C[C@H]4N(C)C3)(C(C)C)C(=O)N12 (stereo not given in full) | · | · | -6.1% | ·
COc1cccc(OC)c1-c1nn2c(-c3cc(-c4ccccc4)n[nH]3)nnc2s1 | 12.6µM* | -11.4% | -2.1% | 7.5%
CCNc1ncc2nc(CCc3ccccc3)c(=O)n(C)c2n1 | · | · | 0.0% | ·
COCCn1c(=O)c(-c2ccc(Cl)cc2)nc2cnc(OC)nc21 | · | · | -6.0% | ·
CCCCNC(=O)c1nc(-c2cccnc2)oc1-c1ccc(OC(F)(F)F)cc1 | · | · | · | -2.4%
CCOC(=O)c1cc2occc2n1CC(=O)Nc1ccc(OC)cc1OC | 20µM* | 2.9% | 9.8% | 4.9%
Cc1ccccc1-c1nc(CNC(=O)NC2CCCCC2)c(C)o1 | -5.1% | · | -3.4% | ·
O=C(COC(=O)C1CC(=O)N(Cc2ccco2)C1)c1ccc(OC(=O)c2ccccc2)cc1 (stereo not given) | 25.1µM* | 0.4% | -6.4% | 8.2%
O=C1c2ccccc2C(=O)C12Cc1ccccc1N1CCN(c3ccccc3)CC12 (stereo not given) | -18.8% | 2.7% | 0.3% | 3.5%
CC(C)C(C(=O)NCC1CCCO1)N(Cc1ccccc1)C(=O)CNS(=O)(=O)c1ccccc1 (stereo not given) | 7.08µM* | -2.8% | 2.1% | 25.1%
Cc1nc(-c2coc3cc(OCC(=O)O)ccc3c2=O)cs1 | 2.6% | ? | -8.8% | -28.0%
SMILES | Sm TGR inh | LmPK inhibitor | TbPYK inhibitor | RE007 growth inh
CCOC(=O)c1n[nH]n2c1nc(=S)c1ccccc12 | 11.2µM* | -19.2% | -16.9% | 0.3%
COc1cc(/C=N/Nc2nncn2/N=C/c2ccc(O)c(OC)c2)ccc1O | -9.0% | 14.1µM* | ? | -19.9%
S=c1[nH]nc(-c2n[nH]c3c2CCC3)n1/N=C/C=C/c1ccco1 | 11.2µM* | 5.6% | -31.2% | -10.1%
C[C@H]1Cc2c(-c3ccccc3)nc3c(c2CO1)CN(C(=O)NCc1ccco1)CC3 | · | 0.7%[11.5 µM] | · | ·
S=c1[nH]nc(Cc2n[nH]c(=S)n2-c2ccccc2)n1-c1ccccc1 | -0.3% | -1.4% | ? | -11.4%
CN(C(=O)c1ccco1)c1nc2c(s1)CCCC2 | -5.0% | 25.1µM* | -18.0% | ?
O=c1c2ccccc2sn1-c1ccccc1F | · | · | 7.08µM* | 35.5µM*
Cc1cc2n(c1)CCn1c(C)ccc1-2 | 44.7µM* | -3.2% | · | ·
S=c1[nH]nc(Cc2cccs2)n1-c1ccccc1Cl | 9.0% | 10µM* | ? | 9.6%
Cc1ccc(C(C(=O)NC2CCCC2)N(Cc2cccnc2)C(=O)c2snc(C(N)=O)c2N)o1 (stereo not given) | 44.7µM* | -1.0% | 2.6% | -10.8%
Cc1ccc(CN2C(=O)N/C(=C\c3cccn3-c3cccc(C(=O)O)c3)C2=O)cc1 | 35.5µM* | 0.1% | -6.7% | -12.0%
COc1ccc(CCn2c(NN=C(C)C)nc3c2c(=O)[nH]c(=O)n3C)cc1 | 0.0% | -4.2% | 4.0% | 7.0%
CCOc1ccccc1NC(=O)CCCc1nc(-c2ccccc2Cl)no1 | 9.4% | · | -1.5% | ·
CCOC(=O)C1=C(C)NC2=C(C(=O)CCC2)C1c1ccc(O)c(OCC)c1 (stereo not given) | -7.8% | -0.7% | -11.7% | 9.2%
Cc1ccc(N2C(=O)NC(=O)C3(Cc4ccccc4N4CCN(c5ccccc5)CC43)C2=O)cc1 (stereo not given) | 17.8µM* | 17.1% | -5.0% | 23.4%
Cc1ccc(C(=O)N2CCN(c3ccc(NC(=S)NC(=O)c4cccs4)cc3)CC2)cc1 | 9.5% | -2.1% | -5.5% | 45.6%
COc1ccc2c(c1)NC(C)(C)C=C2C | 39.8µM* | -3.3% | -24.3% | -16.4%
Cc1ccc(NC(=O)C2CCCN(S(=O)(=O)c3ccc4c(c3)CCCC(=O)N4)C2)cc1Cl (stereo not given) | 2.3% | · | 5.1% | ·
CC(=O)c1cccc(-n2c(CCC(=O)O)ccc2-c2ccc(C)cc2)c1 | 31.6µM* | -0.4% | -12.2% | -8.6%
O=c1cc(CN2CCc3ccccc32)nc2sccn12 | ? | 3.4% | -6.1% | 0.7%
CCN1CCN(C(=O)c2cc(-c3ccco3)nc3ccccc23)CC1 | 28.2µM* | · | 2.7% | -9.4%
O=C(OCn1ncc(Cl)c(Cl)c1=O)c1cccc(C(F)(F)F)c1 | 5.62µM* | 0.2% | 8.5% | 44.7µM*
Cc1cc(NC(=O)COCc2cc(-c3ccc(F)cc3)on2)ccc1Br | -9.7% | · | 4.6% | ·
Cc1cc(C)c([N+](=O)[O-])cc1-c1ccc(/C=N/c2c(-c3ccco3)nc3ccccn23)o1 | 39.8µM* | -21.7% | -8.0% | -29.7%
O=C1CSC(=S)N1/N=C/C=C/c1ccccc1 | 15.8µM* | 7.8% | -7.7% | -13.4%
CCOC(=O)c1ccccc1NC(=O)c1sc2ncn(CC)c(=O)c2c1C | 3.4% | · | -2.7% | ·
COc1ccc(C2CC(=O)N(CC(=O)NCC3CCCO3)c3ccccc3S2)cc1 (stereo not given) | -10.0% | 6.3% | 4.0% | 17.7%
CCOC(=O)Cc1csc(NC(=O)NC2(C(F)(F)F)Oc3ccccc3O2)n1 | 14.1µM* | 7.9% | -5.1% | 0.1%
CN(C)c1ccc(CN(C(=O)/C=C/c2ccco2)C2CCS(=O)(=O)C2)cc1 (stereo not given) | 25.1µM* | -2.0% | -5.3% | 3.6%
